# Screen size: about 320,000 compounds; about 1,700 (0.53%) were called active. Many of the other results were omitted from the sample, so actives are more common in it than they were. A number with no mark means an inactive call.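 The calls were made as follows: active = inhibition above the campaign mean of all compounds plus 3 SD (cut at about 26% in these data); inactive = the rest.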
# Molecular target: Protein phosphatase methylesterase 1 (Homo sapiens) (UniProt Q9Y570)
# Assay: PME-1 inhibitors via competitive probe labeling, primary screen, biochemical, fluorescence polarization, FP-Rh probe, HTS (AID 2130);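 also: competitive labeling of PME-1 active site by serine hydrolase directed probe; 0% = PME-1 with DMSO and 100% = wells lacking PME-1 enzyme; inhibitors block probe labeling so polarization falls and inhibition rises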
# Conditions: recombinant PME-1, FP-Rh probe fluorescence polarization; at 5.9 µM; stronger effect = higher value
# Sequence of Protein phosphatase methylesterase 1 (Homo sapiens) (Q9Y570 whole entry, looked up): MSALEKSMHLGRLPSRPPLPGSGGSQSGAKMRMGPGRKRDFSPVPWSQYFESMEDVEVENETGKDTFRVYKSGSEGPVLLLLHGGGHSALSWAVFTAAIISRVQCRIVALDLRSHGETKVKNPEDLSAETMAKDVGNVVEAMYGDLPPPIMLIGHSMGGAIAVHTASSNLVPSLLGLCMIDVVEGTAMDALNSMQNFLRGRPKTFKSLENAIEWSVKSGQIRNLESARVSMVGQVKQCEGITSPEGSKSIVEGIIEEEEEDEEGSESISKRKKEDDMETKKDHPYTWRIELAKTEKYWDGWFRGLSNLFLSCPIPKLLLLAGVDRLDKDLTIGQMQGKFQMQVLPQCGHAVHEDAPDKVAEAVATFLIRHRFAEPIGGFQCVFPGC
row,Compound,inhibition
1,CCc1ccc2nc3sc(C(=O)Nc4nnc(CC)s4)c(N)c3cc2c1,65.8% (active)
2,O=C(Nc1ccc(C(F)(F)F)cc1)c1cccc(-n2cnnn2)c1,-9.13%
3,COc1ccccc1N1CCN(/N=C/c2ccc(O)cc2O)CC1,2.94%
4,O=C(CN1C(=O)NC2(CCCCC2)C1=O)NCCc1c[nH]c2ccccc12,1.73%
5,CCc1nnc(NC(=O)CSc2nc(SC)ns2)s1,-0.14%
6,CCOC(=O)c1c(N)sc(C(C)=O)c1C,3.77%
7,O=C(NNc1c2ccccc2nc2ccccc12)c1cc2ccccc2cc1O,76.5% (active)
8,COc1ccc(CC(NC(C)=O)C(=O)NC2CCN(C(=O)Nc3ccc(C#N)cc3)CC2)cc1OC (stereo unspecified),2.43%
9,O=C(NCc1ccc(Cl)cc1)C1CCN(S(=O)(=O)c2cccs2)CC1,11.3%
10,CCCN(C(=O)CSc1nnnn1C)c1c(N)n(Cc2ccccc2)c(=O)[nH]c1=O,0.95%
11,Nc1c(N(Cc2ccco2)C(=O)c2cccc(F)c2)c(=O)[nH]c(=O)n1Cc1ccccc1,3.17%
12,COc1ccccc1C(=O)NC(CCSC)C(=O)NNC(=O)c1ccccc1C (stereo unspecified),-6.59%
13,O=C(NC(=S)Nc1ncccn1)c1ccccc1Br,-6.82%
14,Cc1cc(C)cc(NC(=S)NCCc2c[nH]c3ccccc23)c1,26.7% (active)
15,Cc1cc(=O)oc2cc(NC(=O)C3CC(=O)N(Cc4ccccc4)C3)ccc12 (stereo unspecified),7.03%
16,N#Cc1c(C(F)(F)F)cc(-c2cccs2)nc1N1CCCCC1,2.44%
17,CCc1cccc(CC)c1NC(=O)COc1ccccc1C(=O)c1cc(C#N)c(=O)n(C2CCCCC2)c1,26.5% (active)
18,O=C(NCc1cccs1)C1CCN(S(=O)(=O)c2ccc(Cl)cc2)CC1,49.3% (active)
19,O=C(O)c1ccccc1N=N/C(=N/Nc1cc(S(=O)(=O)O)ccc1O)c1ccccc1,13.7%
20,COc1ccc(NC(=O)CCNC(=O)Cn2cnc3sc4c(c3c2=O)CCCC4)cc1OC,-4.87%
21,CSc1nc2nc(-c3cccc(C(F)(F)F)c3)ccn2n1,-7.13%
22,COC(C(=O)Nc1ccc(C(C)=O)cc1)c1ccccc1 (stereo unspecified),-5.79%
23,CCN=C1S/C(=C\c2cc(Br)ccc2OCC(=O)OCC)C(=O)N1CC,3.9%

row,Compound,inhibition
1,Cc1nc(N=C(N)N)nc2c(C)cccc12,-4.31%
2,Cc1ccc(NC(=O)N2CCC(c3nc4c(nnn4Cc4c(F)cccc4Cl)c(=O)[nH]3)CC2)cc1,4.6%
3,COc1cccc(/C=N/Nc2cc(C)nc(-c3ccccc3O)n2)c1O,23.9%
4,COc1ccc(NS(=O)(=O)c2cc(NC(=O)CC(=O)c3ccc([N+](=O)[O-])cc3)ccc2C)cc1,27% (active)
5,Cc1cc(OC(=O)c2ccc(OC(C)C)cc2)c([N+](=O)[O-])c(=O)[nH]1,-4.45%
6,CC1CCC(NC(=O)CN(C)S(=O)(=O)c2ccc3c(c2)c(=O)n(C)c(=O)n3C)CC1 (stereo unspecified),0.21%
7,COc1cccc(N2CCN(CC(=O)Nc3ccnn3C3CCCC3)CC2)c1,0.47%
8,O=S1(=O)CCOC[C@H](CC2CCCCC2)N1Cc1ccc(F)cc1,1.92%
9,CC1C(c2ccccc2)=[N+]([O-])C2(CCCC2)N1O (stereo unspecified),-10.2%
10,Nc1nc(CC(=O)CSc2ccc(Cl)cc2)nc(Nc2ccc(F)cc2)n1,0.37%
11,COc1ccc(CN(Cc2ccc(OC)cc2)C(=O)c2cccs2)cc1,4.18%
12,COc1ccc(N2C(=O)c3ccccc3NC2c2ccc(OC)c(CN3CCOCC3)c2)cc1 (stereo unspecified),-3.55%
13,C/C=C/C(=O)Nc1ccc(N2CCN(c3ccc(C(F)(F)F)cn3)CC2)nc1,-7.12%
14,O=C(NCCCN1CCCCC1)C1CC(=O)N(CCc2ccccc2)C1 (stereo unspecified),0.2%
15,CC(=O)Nc1ccc(S(=O)(=O)N2CCC(C(=O)N[C@@H](Cc3ccccc3)C(=O)O)CC2)cc1,-6.81%
16,O=C(NCCc1ccccn1)c1nc(Cn2cc([N+](=O)[O-])cn2)no1,-4.02%
17,CCc1nnc(NC(=O)c2sc3nc(C)cc(COC)c3c2N)s1,-5.69%
18,N=c1n(CCc2ccccc2)c2ccccc2n1Cc1ccccc1F,-11%
19,O=c1c2ccccc2nc(N/N=C/c2ccccc2)n1O,-3.42%
20,CCOc1ccc(-c2cn(S(=O)(=O)c3cccc4nsnc34)nc2N)cc1,2.2%
21,COc1ccc(Cn2nnc3c(=O)[nH]c(C4CCN(C(=O)c5ccccc5Cl)CC4)nc32)cc1,10.2%
22,Cc1ccccc1CC1(CO)CCCN(Cc2ccc3c(c2)OCCO3)C1 (stereo unspecified),3.22%
23,CC(=O)c1c(C)n(-c2ccc(N(C)C)cc2)c2ccc(OCC(N)=O)cc12,26.2% (active)

row,Compound,inhibition
1,Cc1ccc(N(C(=O)C(F)(F)F)C(C(=O)NC2CCCCC2)c2ccncc2)cc1C (stereo unspecified),3.24%
2,Cc1cccc(C)c1NC(=S)N1CCCCCC1,-3.93%
3,COc1ccc(CN2CCCC(C(=O)c3ccc(Cl)cc3)C2)cc1Cn1cncn1 (stereo unspecified),4.9%
4,CCCCCN(C(=O)CCC(=O)OCCOc1ccc(OC)cc1)c1c(N)n(CCCC)c(=O)[nH]c1=O,-1.09%
5,COc1ccc(NC(=O)[C@H](NC(=O)[C@@H]2Cc3ccccc3CN2)c2ccccc2)cc1,-3.82%
6,COc1ccc(NC(C(=O)Nc2cccc(C(C)=O)c2)c2ccccc2)cc1 (stereo unspecified),34.5% (active)
7,CCOC(=O)c1ccc(NC(=O)c2cc(=O)[nH]c3ccccc23)cc1,-7.83%
8,COc1cc(OC)cc(C(=O)NNC(=O)CCOc2ccccc2OC)c1,-2.05%
9,Cc1ccc(Nc2nc(-c3ccc(O)cc3O)cs2)nc1,29% (active)
10,CCN(CC)C(=O)CSC(Nc1cccc(F)c1)=C(C#N)C#N,-5.27%
11,CCNC(=S)N(CCN(CC)CC)Cc1cc2cc3c(cc2[nH]c1=O)OCO3,-3.38%
12,FC(F)(F)c1nc(-c2ccccc2)ncc1-c1nnnn1-c1ccccc1,-1.36%
13,COc1ccccc1OCCn1c(SCC(N)=O)nc2ccccc21,-4.12%
14,CCc1nc2nc(C)c(NS(=O)(=O)c3ccc4c(c3)CCCC4)c(=O)n2[nH]1,3.49%
15,C=CCn1cc(-c2cccc(C(F)(F)F)c2)cc(C#N)c1=O,1.51%
16,Cc1cc(C)c(C2C3=C(Nc4c2c(C)nn4-c2ccccn2)c2ccccc2C3=O)c(C)c1 (stereo unspecified),-4.18%
17,Cc1cc(C)cc(NC(=S)NCc2ccc(F)cc2)c1,7.45%
18,CCCCCCC(=O)Nc1nc(C)c(-c2csc(Nc3cc(Cl)ccc3OC)n2)s1,13.6%
19,Cc1cc(OCC(=O)NCC(O)c2ccccc2)c2c(C)c(C)c(=O)oc2c1 (stereo unspecified),1.37%
20,COc1ccc(C(=O)OC(C)C(=O)NC2CCCC2)cc1S(=O)(=O)N1CCOCC1 (stereo unspecified),2.8%
21,CC(C)c1c(C(=O)N/N=C/c2ccccc2C(=O)O)nnn1-c1nonc1N,3.05%
22,Cc1ccc(Cl)c(OCC(=O)N2CCc3ccccc3C2)c1,2.04%
23,O=C(Nc1ccnn1C1CCN(Cc2cccc(OCCO)c2)CC1)C1CCCC1,4.32%

row,Compound,inhibition
1,Cc1cccc(N2CCN(Cc3nc(C4CC4)no3)CC2)n1,0.08%
2,CCCCC(=O)Nc1nc(C)c(-c2csc(Nc3ccc(Cl)cc3)n2)s1,16.9%
3,Nc1nonc1-n1nnc(C(=O)N/N=C/c2c[nH]c3ccccc23)c1-c1ccccc1,34.1% (active)
4,CCCOc1ccc(CN(CCO)CCO)cc1C(=O)OC,1.19%
5,COC(=O)[C@H](C)NC(=O)Nc1ccc(OC(F)(F)F)cc1,0.46%
6,CCOc1ccc2nc(Nc3nc4ccc(NC(C)=O)cc4s3)sc2c1,50.7% (active)
7,CCOC(=O)C1(Cc2ccccc2C(F)(F)F)CCN(C(=O)c2cc(C)n(C)n2)CC1,-3.56%
8,COC(=O)c1sc(=S)n(-c2ccc(Cl)cc2)c1C,-0.65%
9,CSc1ncccc1C(=O)N1CCCC(CCC(=O)NCc2ccccc2F)C1 (stereo unspecified),-3.09%
10,COc1ccc(C(=O)CC(=O)C(=O)Nc2cc([N+](=O)[O-])ccc2OC)cc1,-2.97%
11,Cc1ccc(-c2csc(-c3cc(C)on3)n2)cc1,-0.04%
12,CCC(C)(C)N=C(NC#N)Nc1cccnc1,-2.16%
13,COc1cnn(-c2ccc([N+](=O)[O-])cc2)c(=O)c1Cl,-4.7%
14,COc1ccccc1C1C(C(N)=O)=C(C)Nc2nc(CCCO)nn21 (stereo unspecified),-0.55%
15,COc1ccc(/C=N/Nc2ncnc3sc4c(c23)CCCC4)cc1O,29.7% (active)
16,CSCCC(NS(=O)(=O)/C=C/c1ccccc1)C(=O)N1CCC(C)CC1 (stereo unspecified),6.82%
17,Cc1cc(C)c2nc3nc(C)cc(C)c3c(N)c2c1,-3.32%
18,Cc1cccc(-c2nc(Nc3ccc(O)cc3)c3ccccc3n2)c1,30.6% (active)
19,CCCc1cc(-c2nc(-c3ccc(C)cc3)cs2)ccn1,-6.39%
20,CCCCCCC(=O)Nc1nc(C)c(-c2csc(Nc3cccc(OC)c3)n2)s1,16.8%
21,Cc1cccc(N(Cc2ccccc2)C(=O)c2cc(S(=O)(=O)N3CCOCC3)ccc2F)c1,8.02%
22,COc1ccc(C2Nc3ccccc3C(=O)N2Cc2ccccc2)cc1Cn1nnc2ccccc21 (stereo unspecified),8.54%
